Experimental data: publication PMC5540273 (PLoS ONE, 2017)
Where two headings read alike, the source gives them in different places.

How the values were obtained:
[1] = test system: RPS6KA4(Kin.Dom.1-N-terminal); conditions: n = 1
[2] = test system: RPS6KA4(Kin.Dom.2-C-terminal); conditions: n = 1
[3] = test system: RPS6KA5(Kin.Dom.1-N-terminal); conditions: concentration: 1 μM, replicates: in singlicate; n = 1
[4] = test system: RPS6KA5(Kin.Dom.2-C-terminal); conditions: concentration: 1 μM, replicates: in singlicate; n = 1
[5] = test system: T1, RSK1(Kin.Dom.1-N-terminal); conditions: concentration: 1 μM, replicates: in singlicate; n = 1
T1 construct: gene RPS6KA1

[6] = test system: T2, RSK1(Kin.Dom.2-C-terminal); conditions: concentration: 1 μM, replicates: in singlicate; n = 1
T2 construct: gene RPS6KA1

[7] = test system: T3, RSK2(Kin.Dom.1-N-terminal); conditions: concentration: 1 μM, replicates: in singlicate; n = 1
T3 construct: gene RPS6KA3

[8] = test system: T4, RSK2(Kin.Dom.2-C-terminal); conditions: concentration: 1 μM, replicates: in singlicate; n = 1
T4 construct: gene RPS6KA3

[9] = test system: T5, RSK3(Kin.Dom.1-N-terminal); conditions: concentration: 1 μM, replicates: in singlicate; n = 1
T5 construct: gene RPS6KA2

[10] = test system: T6, RSK3(Kin.Dom.2-C-terminal); conditions: concentration: 1 μM, replicates: in singlicate; n = 1
T6 construct: gene RPS6KA2

[11] = concentration: 1 μM, replicates: in singlicate
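Also: KINOMEscan kinase panel screen.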

| Structure (SMILES) | %Inh [1, 11] | %Inh [2, 11] | %Inh [3] | %Inh [4] | %Inh [5] | %Inh [6] | %Inh [7] | %Inh [8] | %Inh [9] | %Inh [10] | %Inh ([1]; 1 µM) | %Inh ([2]; 1 µM) |
| --- | --- | --- | --- | --- | --- | --- | --- | --- | --- | --- | --- | --- |
| O=C(Nc1n[nH]c2cc(-c3ccoc3)ccc12)C1CC1 [SB-738481] | 0% | 11% | 0% | 0% | 12% | 0% | 1% | 0% | 0% | 2% |  |  |
| O=C(Nc1cccc(-c2nn3ncccc3c2-c2ccnc(Nc3ccccc3)n2)c1)c1c(F)cccc1F [GSK198271] | 18% | 0% | 18% | 0% | 95.3% | 5% | 0% | 0% | 37% | 17% |  |  |
| Nc1n[nH]c2cnc(-c3ccccc3)cc12 [SB-642124] | 0% | 71% | 12% | 44% | 23% | 0% | 22% | 23% | 18% | 3% |  |  |
| CCS(=O)(=O)c1ccc(OC)c(Nc2nccc(-c3c(-c4cccc(NC(=O)c5c(F)cccc5F)c4)nn4ncccc34)n2)c1 [GSK326180] | 16% | 0% | 25% | 0% | 64% | 0% | 0% | 0% | 29% | 0% |  |  |
| COc1cccc(C2=C(Nc3ccc(Cl)c(C(=O)O)c3)C(=O)NC2=O)c1 [SB-390769] | 17% | 0% | 13% | 0% | 29% | 0% | 100% | 20% | 14% | 0% |  |  |
| Cn1cc(-c2ccc3c(c2)CCN3C(=O)Cc2cccc(F)c2)c2c(N)ncnc21 [GSK2603358] | 7% | 0% | 35% | 0% | 20% | 3% | 0% | 0% | 20% | 0% |  |  |
| CCn1c(-c2nonc2N)nc2c(C#CC(C)(C)O)ncc(OCCCCN)c21.O=C(O)C(F)(F)F.O=C(O)C(F)(F)F [GSK507274] |  |  | 37% | 74% | 18% | 0% | 19% | 0% | 11% | 6% | 10% | 99% |
| Nc1ncc(-c2ccc3nccc(-c4ccncc4)c3c2)cc1S(=O)(=O)N1CCOCC1 [GSK1627798] | 0% | 0% | 18% | 0% | 14% | 0% | 0% | 0% | 7% | 0% |  |  |
| NCCCC(NC(=O)c1cc(Br)c(-c2ccnc3[nH]ccc23)s1)c1ccccc1.O=C(O)C(F)(F)F.O=C(O)C(F)(F)F (stereo not shown) [GSK1287544] | 53% | 1% | 51% | 5% | 0% | 0% | 29% | 0% | 12% | 0% |  |  |
| c1ccc(Oc2ccc(Nc3ccnc4cc(-c5ccc(CNCCN6CCOCC6)o5)ccc34)cc2)nc1 [GW567145] | 0% | 0% | 0% | 0% | 93.3% | 0% | 0% | 0% | 0% | 0% |  |  |
